Source: PubChem BioAssay AID588397 (National Center for Advancing Translational Sciences (NCATS), 2011)
In all, about 1,300 compounds went through this assay and about 1,000 (77%) were called active. Another 7% or so got no clear call; they are omitted. The set was probably picked from earlier hits. Some of the results follow. A number with no mark means an inactive call. Calls follow the shape of the dose curve; as a rule, active = well fitted inhibition curve with a large enough effect; inconclusive = small, poorly fitted or top-dose-only effect; inactive = no such curve, though single readings can be large or run the other way.

experiment: qHTS of small molecules that selectively kill Giardia lamblia: Hit Validation.;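 also: viability measured as ATP content by luminescence so killing lowers signal; nearly all actives have a fitted effect of over 65% in size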; settings: Giardia lamblia trophozoite viability, dose-response; series mostly up to 38.3 µM; activity change, negative = killing: at the top concentration
In short: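 Compounds were tested on trophozoites seeded at 100 cells/well and held 48 hrs at 37 deg C anaerobically. An ATP-based luminescent kit measured the remaining live cells.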
% is scaled to controls: 0 for no effect and ±100 for the full control effect; potency is read from the fitted curve at half-maximal effect.

SMILES	Potency	activity change, negative = killing [%]
O=C1C2C3C=CC(C3)C2C(=O)N1Nc1ccc([N+](=O)[O-])cc1[N+](=O)[O-] (centres undefined)	4100 nM (active)	
CCCSc1nc2c(c(=O)n1CC)SC(C)C2 (centres undefined)		-12.4
COc1ccc(NC(C)C(=O)N/N=C/c2ccc([N+](=O)[O-])s2)cc1 (centres undefined)	1630 nM (active)	
Cc1ccc(C)c(Sc2ccc(NC(=O)CCl)cc2)c1	918 nM (active)	
Cc1ccc(-c2nc3ncccc3o2)cc1NC(=O)c1ccc([N+](=O)[O-])o1	918 nM (active)	
COc1ccc(NC(=O)c2ccc([N+](=O)[O-])cc2[N+](=O)[O-])c(OC)c1	10300 nM (active)	
Cc1ccc(-n2nnnc2CNC(=O)c2ccc([N+](=O)[O-])o2)cc1C	918 nM (active)	
COC(=O)/C(=C\c1ccc([N+](=O)[O-])o1)NC(=O)c1ccccc1	1030 nM (active)	
O=[N+]([O-])c1ccc(N2CCN(Cc3ccc([N+](=O)[O-])o3)CC2)cc1	516 nM (active)	
O=C(NCC(c1ccc(F)cc1)N1CCOCC1)c1ccc([N+](=O)[O-])o1 (centres undefined)	1300 nM (active)	
COc1cc2c(cc1OC)CN(C(=O)c1ccc([N+](=O)[O-])o1)CC2	2050 nM (active)	
Cc1onc(-c2ccccc2)c1C(=O)Nc1ncc([N+](=O)[O-])s1	579 nM (active)	
O=C(COc1cccnc1[N+](=O)[O-])N1CCc2ccccc21	4100 nM (active)	
CC(C)Cn1c(=S)[nH]c2cc(C(=O)NCc3ccccc3F)ccc2c1=O		2.52
COc1ccc(-n2nc([N+](=O)[O-])c(=NCc3cccnc3)n2O)cc1	2590 nM (active)	
O=C(CN1C(=O)c2ccccc2S1(=O)=O)c1ccc2c(c1)OCCO2	2900 nM (active)	
O=C(N/N=C/c1ccc([N+](=O)[O-])o1)c1cn(-c2ccccc2)nc1-c1ccccc1	818 nM (active)	
CC/C=C1/N=C2C(=O)N(C)C(=O)N=C2N(C)N1	130 nM (active)	
CC(=O)c1c(C)oc2c1C(=O)c1ccccc1C2=O	4600 nM (active)	
Nc1nc(Cl)nc2c1ncn2C1CC(O)C(CO)O1 (centres undefined)	115 nM (active)	
COc1ccccc1Nc1cc(C)nc2c(C)ccc([N+](=O)[O-])c12	2590 nM (active)	
Cc1cc(C2=NNC(=NC3CC3)SC2)c(C)n1-c1ccccc1F	1450 nM (active)	
Cc1ccc(CC(=O)Nc2ncc([N+](=O)[O-])s2)cc1	130 nM (active)	
CCn1cnc2c([N+](=O)[O-])c(NS(=O)(=O)c3ccc(C)cc3)ccc21	206 nM (active)	

SMILES	Potency	activity change, negative = killing [%]
COc1ccc(CC(NC(C)=O)C(=O)NC2CCN(c3ncccc3[N+](=O)[O-])CC2)cc1 (centres undefined)	2050 nM (active)	
Cc1ccc(C)c(N2CCN(C(=S)Nc3ccc4nc(N5CCN(C)CC5)cc(C)c4c3)CC2)c1	1300 nM (active)	
CCOc1ccc2nc(NC(=O)c3c([N+](=O)[O-])cnn3CC)sc2c1	1830 nM (active)	
Cc1cc(NC(=O)c2ccc([N+](=O)[O-])o2)ccc1NC(=O)c1ccco1	918 nM (active)	
CCS(=O)(=O)Nc1cccc(C2=NN(S(=O)(=O)c3ccc(C)cc3)C(c3ccco3)C2)c1 (centres undefined)		3.24
O=C(CNC(=O)Cc1ccccc1)N=Nc1c(O)[nH]c2ccc(Br)cc12		-12.8
O=C(Nc1ccc(NC(=O)c2ccc([N+](=O)[O-])o2)cc1Cl)c1ccco1	1030 nM (active)	
O=C(N/N=C/c1ccc([N+](=O)[O-])s1)c1ccccc1Br	1630 nM (active)	
CCn1nc(-c2ccccc2C)nc2c(=O)n(C)c(=O)nc1-2	103 nM (active)	
O=c1[nH]c(=O)c2cc([N+](=O)[O-])cc([N+](=O)[O-])c2[nH]1	4100 nM (active)	
CCOC(=O)c1nc(C(=O)NCc2ccc(C)cc2)nc2ccccc12	7290 nM (active)	
O=[N+]([O-])c1c(C(Cl)Cl)nn(-c2ccccc2)c1N1CCOCC1	1830 nM (active)	
Cc1cc(C)c(-n2[nH]nnc2=S)c(C)c1		-11.9
COc1ccc2c(c1)C1OCCC1C(c1ccco1)N2 (centres undefined)	2310 nM (active)	
Cc1ccc(C(=O)Nc2ncc([N+](=O)[O-])s2)cc1	259 nM (active)	
CCCn1c(NC(=O)c2ccc([N+](=O)[O-])o2)nc2ccccc21	1300 nM (active)	
CN(C(=O)OC(C)(C)C)c1ccc(-c2nc3ccccc3s2)cc1	1830 nM (active)	
O=[N+]([O-])c1cncn1CCN1CCOCC1	326 nM (active)	
Cc1ccccc1Cn1nnc2c1C(=O)c1ccccc1C2=O	2900 nM (active)	
O=C(Nc1ncc([N+](=O)[O-])s1)c1ccc2c(c1)OCO2	259 nM (active)	
Cc1[nH]n(S(=O)(=O)Cc2ccccc2)c(=O)c1N=Nc1ccccc1Cl	2310 nM (active)	
O=C(NCC(c1ccco1)N1CCCC1)c1ccc(S(=O)(=O)Nc2ccccc2Cl)cc1 (centres undefined)		-15.3
COc1ccc(Cn2cnc([N+](=O)[O-])c2)cc1[N+](=O)[O-]	3260 nM (active)	
CC1CS(=O)(=O)CCN1N=Cc1ccc([N+](=O)[O-])o1 (centres undefined)	365 nM (active)	

SMILES	Potency	activity change, negative = killing [%]
O=C(N/N=C/c1ccc([N+](=O)[O-])o1)C1CCCC1	516 nM (active)	
CCOC(=O)/C=C/[C@H]1CCc2cccc(Cl)c2O1		-22.7
O=C(Nc1cccc(NC(=O)c2ccc([N+](=O)[O-])o2)c1)c1ccco1	729 nM (active)	
COC(=O)c1sc(NC(=O)COc2cccnc2[N+](=O)[O-])c(C(=O)OC)c1C	4100 nM (active)	
CCC12CN3CC(CC)(CN(C1)C3c1ccc([N+](=O)[O-])o1)C2=O (centres undefined)	4100 nM (active)	
O=C(COC(=O)c1ccccc1)Nc1ncc([N+](=O)[O-])s1	3650 nM (active)	
Cc1ccnc(NC(=O)c2ccc([N+](=O)[O-])s2)c1	3650 nM (active)	
COc1ccc(OCc2nnc3n2N=C(c2ccc(OC)cc2)CS3)cc1		-24.4
O=[N+]([O-])c1ccc(NCc2ccccc2N2CCC(CO)CC2)nc1	1450 nM (active)	
COc1cc(C(=S)N2CCOCC2)ccc1OC(=O)/C=C/c1ccco1		7.28
COc1ccc(-n2nc([N+](=O)[O-])c(=NCCCN3CCCC3=O)n2O)cc1	2050 nM (active)	
O=C(Nc1ncc([N+](=O)[O-])s1)C1CC(=O)N(c2ccc(F)cc2)C1 (centres undefined)	1030 nM (active)	
Cn1c(=NC(=O)c2cnccn2)sc2ccccc21	5790 nM (active)	
COc1cc(C(=O)NC(=S)Nc2ccc(Cl)cn2)cc(OC)c1OC		-7.19
COc1ccc(CC(=O)Nc2ncc([N+](=O)[O-])s2)cc1OC	259 nM (active)	
CCOC(=O)c1c(C)oc2c1C(=O)c1ccccc1C2=O	5160 nM (active)	
O=C(NCC1CCN(Cc2ccc(F)cc2)CC1)Nc1cc(F)ccc1F		-28.9
CC1CCN(c2c([N+](=O)[O-])nn(-c3ccc4c(c3)OCCO4)[n+]2[O-])CC1	1030 nM (active)	
O=C(Nc1ncc([N+](=O)[O-])s1)c1cccc([N+](=O)[O-])c1	290 nM (active)	
CCOc1cc(C=O)ccc1OCCn1c([N+](=O)[O-])cnc1C	650 nM (active)	
CCc1ccccc1NC(=O)CSc1ccsc1[N+](=O)[O-]	2310 nM (active)	
Cc1ccc(C(C(=O)NCc2ccco2)N(C(=O)CNC(=O)c2cccs2)c2c(C)cccc2C)cc1 (centres undefined)	818 nM (active)	
N/C(=N\c1nc2ccccc2o1)NC(=O)C(Cc1ccccc1)N1C(=O)c2ccccc2C1=O (centres undefined)	1830 nM (active)	
CC(=O)NC(Cc1ccccc1F)C(=O)NC1CCN(c2ncccc2[N+](=O)[O-])CC1 (centres undefined)	2310 nM (active)	

SMILES	Potency	activity change, negative = killing [%]
CCOC(=O)N1CCN(C(=O)c2ccc(Cl)c(NC(=O)c3cccs3)c2)CC1		19.9
O=[N+]([O-])c1nn(-c2ccc(Cl)cc2)n(O)c1=NCc1ccccc1	9180 nM (active)	
O=C(/C=C/c1ccc([N+](=O)[O-])cc1)Nc1ncc([N+](=O)[O-])s1	650 nM (active)	
O=C(N=Nc1c(O)[nH]c2ccccc12)c1cccs1	3650 nM (active)	
CCn1c(CCNC(=O)c2ccc(F)cc2)nc2ccccc21		1.8
COc1ccc2cc3cc(C(=O)Nc4ccccc4N4CCN(C)CC4)oc3nc2c1	2050 nM (active)	
COC(=O)[C@]1(C)N[C@H](CN(C)S(=O)(=O)c2ccc(-c3ccccc3)cc2)[C@@H]2C(=O)N(Cc3ccccc3)C(=O)[C@@H]21		-4.41
O=c1/c(=C/c2ccc(O)c([N+](=O)[O-])c2)sc2nc3ccccc3n12	2590 nM (active)	
COc1ccc(C(=O)C(C)OC(=O)CNC(=O)C2CCCCC2)cc1 (centres undefined)	4600 nM (active)	
O=C(Nc1ccccc1C(=O)O)c1ccc(NC(=O)C2CC2)cc1	4100 nM (active)	
COc1ccc(CN2C(=O)C(CC(C)C)Nc3ncnc(N4CCCCC4)c32)cc1 (centres undefined)		3.69
Cc1cccc(N2CCN(C(=S)Nc3ccc4nc(N5CCN(C)CC5)cc(C)c4c3)CC2)c1C	1030 nM (active)	
CC(=O)CSc1ccc(-c2nc3ccccc3[nH]2)cn1	1450 nM (active)	
O=C(NNC(=O)c1ccc([N+](=O)[O-])o1)c1ccccc1	516 nM (active)	
CCCCCC(=O)N/N=C/c1ccc([N+](=O)[O-])o1	579 nM (active)	
Cc1ccc([N+](=O)[O-])c(C(=O)Nc2cccnc2Cl)c1		-9.71
Cc1ncc([N+](=O)[O-])n1CCN1C(=O)c2ccccc2C1=O	650 nM (active)	
O=C(Nc1ccccc1O)c1ccc([N+](=O)[O-])cc1	9180 nM (active)	
Cc1ccc(C(=O)c2c3ccc([N+](=O)[O-])cc3[n+]([O-])n2CCCC(N)=O)cc1	3650 nM (active)	
Cn1cccc1C1CCCN1CC(=O)Nc1ccc(F)c(F)c1F (centres undefined)		-3.96
CCCC/C=C/C(NC(=O)c1ccc(C(=O)OC)cc1)c1ccccc1 (centres undefined)		2.61
Cc1ccc(C(CC(=O)O)NC(=O)c2ccc(S(=O)(=O)N3CC(C)OC(C)C3)cc2)cc1 (centres undefined)		-5.13
